In PubChem BioAssay AID651724 (National Center for Advancing Translational Sciences (NCATS), 2012) one finds activity change data, which are given here for 61 molecules.

The structures appear in SMILES notation. In all, about 340,000 compounds went through this assay and about 1,700 (0.5%) were called active. Inconclusive results (about 2%) are left out. Many of the other results were omitted from the sample, so actives are more common in it than they were. Unmarked numbers belong to inactive results. Rule as the data show it: active = activity change below about -65%; inconclusive = mostly about -30% to -63%; inactive = weaker than that.
% is scaled to controls: 0 for no effect and ±100 for the full control effect.

For this assay, the system named is CtBP / adenovirus E1A interaction (AlphaScreen). As to the kind of experiment: qHTS Assay for Inhibitors of the CtBP/E1A Interaction. Conditions: AlphaScreen GST-E1A/His-CtBP binding, 1536-well; stronger effect = lower value. The procedure, abridged: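 In 5 uL wells, 23 nL compound meets equimolar GST-E1A and His-CtBP (5X stock 125 nM each) for 2 h, 37 °C. Beads (5X, 50 ug/mL) then 1 h, 37 °C, dark.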
A general note: qHTS replaces the single test concentration by a dilution series.
Consider `COc1cccc(/C=N/Nc2ccc(S(=O)(=O)Nc3ccccc3C(=O)O)cc2[N+](=O)[O-])c1O`, for which the activity change was -15.4%.

`CC(NC(=O)c1ccco1)C(=O)Nc1nc(-c2ccccn2)cs1` (stereo unspecified): the activity change was -88.4% (active).

As for `O=C(CN1C(=O)C2C3C=CC(C3)C2C1=O)Nc1nc(-c2ccccn2)cs1` (stereo unspecified), the activity change is -80.4% (active).

In the case of `CCOc1cc(/C=N/n2cnnc2)c(Br)cc1O`, the activity change was -6.92%.

In the case of `COc1ccc(-c2ccc(CN3C(CC(C)C)C(=O)N(Cc4cn(CC5CCCCC5)nn4)CCS3(=O)=O)cc2)cc1` (stereo unspecified), the activity change is -0.831%.

Consider `C=CCC[C@@H](CCCCC)OC(=O)/C=C/[C@@H](O)[C@H](O)C[C@H](O)CC=C`, for which the activity change was -9.7%.

As to `O=C(NCCN1C(=O)C2C3C=CC(C3)C2C1=O)Nc1ccccn1` (stereo unspecified), the activity change is -15.4%.

Turning to `CC1CCN(C(=O)CSc2nnc(-c3ccco3)n2N)CC1`, the activity change was 1.76%.

On to `O=C1CC[C@@H](C(=O)N2CSC[C@@H]2C(=O)Nc2ccc(C(F)(F)F)cc2)N1`, for which the activity change was 2.94%.

`COc1ccc(Cl)cc1-c1cc(C(=O)Nc2cc(OC)c(OC)c(OC)c2)[nH]n1`: the activity change was 4%.

In the case of `O=C(CSc1nnc(-c2ccncc2)o1)Nc1cccc(Cl)c1`, the activity change was 6.8%.

For the molecule `Cc1cc(NC(=O)CSc2nnc(-c3ccc(Cl)s3)o2)no1`, the activity change was -93.2% (active).

In the case of `C/C(=N\NC(=O)c1ccccc1F)c1ccccn1`, the activity change is -97.9% (active).

Regarding `CCOC(=O)N1CCN(C(=O)C(C)NC(=O)c2ccco2)CC1` (stereo unspecified), the activity change is -2.35%.

Take `CC(=O)Nc1cc(-c2cccc(CO)c2)cn2c(-c3cccc(C(F)(F)F)c3)cnc12`: the activity change is 3.79%.

Turning to `CCC(C(=O)OCCN(CC)CC)c1ccccc1` (stereo unspecified), the activity change is -0.583%.

With `COc1cccc(-c2cc3nc(NCCOc4ccccc4Cl)n(C)c(=O)c3s2)c1`, the activity change was 3.25%.

In the case of `Cc1ccc(C(=O)NNC(=O)c2ccncc2)cc1S(=O)(=O)N1CCCCC1`, the activity change was -2.42%.

Turning to `Fc1cccc(Cc2c(-c3ccc(Cl)cc3)nc3ccc(Cl)cn23)c1`, the activity change was 0%.

On to `CN(Cc1cn(Cc2ccc(C(F)(F)F)cc2)nn1)C1CN(Cc2cn(Cc3ccc(C(F)(F)F)cc3)nn2)S(=O)(=O)C1` (stereo unspecified), for which the activity change is 3.64%.

In the case of `COc1ccccc1N1CCN(/N=C/c2ccc(O)cc2O)CC1`, the activity change is -7.8%.

Take `COc1ccc(CCCNC(=O)C2Cc3c(-c4cccc(C(N)=O)c4)ccnc3O2)cc1` (stereo unspecified): the activity change was -0.248%.

In the case of `C[C@@H]1CN([C@H](C)CO)C(=O)c2cc(Br)cnc2O[C@@H]1CN(C)Cc1cncnc1`, the activity change is -16.6%.

As for `COc1ccc(CC(=O)N/N=C(\C)c2ccccn2)cc1`, the activity change is -73.3% (active).

Regarding `CC(=O)NC(c1cccc(F)c1)c1nc(-c2cccc(F)c2)cs1` (stereo unspecified), the activity change is 6.59%.

As for `O=C(N/N=C/c1cc([N+](=O)[O-])ccc1O)/C(=C\c1cccs1)NC(=O)c1ccccc1`, the activity change is -94.1% (active).

As for `COc1ccc(Cc2nnc(SCC(=O)Nc3ccc(C)c(Cl)c3)[nH]c2=O)cc1`, the activity change was -19.5%.

As for `CCCCC(=O)N(C)c1c(CC)nc2c(OCc3ccc(S(C)(=O)=O)cc3)cccn12`, the activity change is 0.375%.

As for `COc1ccccc1CNc1nc(Nc2ccccc2Cl)c2sccc2n1`, the activity change is -5.37%.

As for `CC(C)(C)OC(=O)NCCCCCNC(=O)c1[nH]cnc1C(=O)Nc1nccs1`, the activity change is -77% (active).

For the molecule `Cc1cc(F)ccc1S(=O)(=O)N1CCCOC1CNC(=O)C(=O)NCCC1=CCCCC1` (stereo unspecified), the activity change is 22.2%.

Regarding `CCCCCNC(=O)C(c1ccc(OC)cc1)n1c(=O)c(-c2ccccc2)nc2ccccc21` (stereo unspecified), the activity change was 0%.

With `CC(C)c1c(C(=O)N/N=C/c2ccccc2C(=O)O)nnn1-c1nonc1N`, the activity change was 18.7%.

As to `Oc1ccc(/C=N/Nc2ccc(C(F)(F)F)cn2)cc1O`, the activity change was -14%.

Take `Cc1ccc(NC(=O)C2CC(=O)N(c3ccc4c(c3)OCCO4)C2)cc1S(=O)(=O)N1CCCCCC1` (stereo unspecified): the activity change was -5.1%.

Turning to `N#CCCN(C(=S)Nc1ccc(Cl)c(Cl)c1)C1CCCCC1`, the activity change is 0%.

As for `Oc1ccc(N=Nc2nccs2)c(O)c1`, the activity change was -92.5% (active).

In the case of `O=C(NCCCn1ccnc1)C(=O)NCC1OCCN1S(=O)(=O)c1cc(F)ccc1F` (stereo unspecified), the activity change is -71.2% (active).

On to `CCOc1ccc(CCN2C(=S)N([C@@H](CC(C)C)CN3CCC[C@@H]3CN3C(=S)NC[C@@H]3Cc3ccc(O)cc3)C[C@@H]2CC(C)C)cc1`, for which the activity change was -10.9%.

With `NC(=O)NC(CC(=O)NNC(=O)c1ccccn1)c1ccc(Cl)cc1` (stereo unspecified), the activity change is -76% (active).

In the case of `COc1cccc(NC(=O)CN(C)C(=O)c2cc(Cl)nc3ccccc23)c1`, the activity change was -3.92%.

For the molecule `CN(C)S(=O)(=O)c1ccc(Cl)c(NC(=O)COC(=O)CC(NC(N)=O)c2ccc(Cl)cc2)c1` (stereo unspecified), the activity change is -6.53%.

With `Cc1n[nH]c(=O)nc1N/N=C/c1cccs1`, the activity change is -89.5% (active).

As for `CCOC(=O)[C@]12CCCC=C1N(CCC1=CCCCC1)C(=O)[C@H](CC(=O)N1CCN(C(=O)c3ccco3)CC1)C2`, the activity change was -6.31%.

For the molecule `Cc1ccccc1S(=O)(=O)NC(=O)C1(C)CCN1C(=O)C1(c2ccc(Cl)cc2)CC1` (stereo unspecified), the activity change is 9.59%.

On to `C#Cc1ccc(NC(=O)C2(C)CCN2C(=O)Cc2ccc(-c3ccccc3)cc2)cc1` (stereo unspecified), for which the activity change was 0.392%.

As to `CCN(CC)C(=O)CSc1nc2ccccc2o1`, the activity change was 4.11%.

As to `Cc1cc(Nc2ccc(N3CCOCC3)cc2)c2cccc(C)c2n1`, the activity change was -16.1%.

As to `CCC(CC)C(C(=O)NC1CCCC1)N1CCN(c2cc(C)nc3ccccc23)CC1` (stereo unspecified), the activity change was 3.39%.

In the case of `CC(=O)Nc1cc(-c2ccc(N3CCN(C)CC3)cc2)cn2c(-c3ccc(F)cc3)cnc12`, the activity change was -22%.

For `CCCCCCCCN1C(=O)[C@H](CC(=O)NCc2cccc3ccccc23)C[C@@]2(C(=O)OC)CCCCC=C12`, the activity change is -7.91%.

With `CCN(CC)C(=O)C1=C(C)N(Cc2ccccc2)C(=O)C(CC(=O)NC(c2ccccc2)c2ccccc2)C1` (stereo unspecified), the activity change was -5.91%.

On to `Cc1onc(-c2ccccc2)c1-c1nnc(COC(=O)c2ccc(N(C)C)cc2)o1`, for which the activity change is 2.13%.

As for `COc1cc2ccc(C(C)=O)c(O)c2cc1OC`, the activity change was 3.1%.

Take `COc1ccc(Br)cc1/C=N/Nc1ccc(Cl)c(C(=O)O)c1`: the activity change is -2.31%.

In the case of `CSc1ccc(CN2CCC2(C)C(=O)NCc2ccccc2Br)cc1` (stereo unspecified), the activity change is -8.98%.

For `O=C1c2ccccc2C(=O)c2c1cccc2N1CCN(Cc2ccccc2)CC1`, the activity change is -94.4% (active).

With `Cc1ccc(/C=N/NC(=O)CSc2nc3ccccc3o2)cc1`, the activity change was -93.4% (active).

`O=C(COc1ccc(Cl)cc1Cl)N/N=C/c1ccccn1`: the activity change was -13%.

`O=C(CC(CC(=O)c1ccccc1)c1ccco1)c1ccccc1`: the activity change was 4.89%.

Regarding `S=c1[nH]nc(-c2cccs2)n1/N=C/c1cccs1`, the activity change is 0%.
